Results on 28 compounds are retold here after the supplement of paper PMC6522484.

Each structure is given as a SMILES string. ± gives the standard deviation of the averaged measurements.

The test system of experiment [1] is DLD1. As to the kind of experiment: cell viability (CellTiter-Glo) relative to plate median (fraction of plate median); higher = more viable cells. As to conditions: 5 µM; treatment time 24 h; reporter: 7TFP. The essentials: (§1)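 Normalisation used webcellHTS2 in additive mode without log transformation, scaling each well's luminescence to the plate median. The luminescence was firefly luciferase or CellTiterGlo, read on a Tecan F500 from parallel plates of colorectal cancer cells stably transduced with lentiviral TCF/Wnt firefly luciferase reporters. Those cells had been given library compounds at a final 5 µM for 24 h, and two independent replicates were averaged.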
For orientation: Cellular ATP, detected with luciferase, serves as a proxy for viable cell number.

Experiment [2] concerns HCT116. The experiment is described as above. As to conditions: 5 µM; treatment time 24 h; reporter: TCF4/Wnt. The essentials:
as §1

For experiment [3], the system named is SW480. The description is as above. Particulars: 5 µM; treatment time 24 h; reporter: 7TFP. The method, boiled down: as §1
For experiment [4], the system named is DLD1. As to the kind of experiment: TCF/Wnt firefly luciferase reporter signal relative to plate median (fraction of plate median); higher = higher Wnt reporter signal. Particulars: 5 µM; treatment time 24 h; reporter: 7TFP. The essentials:
as §1
A general note: A reporter such as luciferase makes a cellular process visible.

For experiment [5], the system named is SW480. Described as above. Particulars: 5 µM; treatment time 24 h; reporter: 7TFP. The method, boiled down: as §1

As to `Cc1cc(NC(=O)C2=C(O)c3ccccc3S(=O)(=O)N2C)no1`, the cell viability in experiment [1] amounted to 1.04 ± 0.064; in experiment [2] it was 0.88 ± 0.036; in experiment [3], 1.004 ± 0.0085. The “TCF/Wnt firefly luciferase reporter signal” value in experiment [4] is 0.945 ± 0.15; in experiment [5], 0.993 ± 0.18.
Taken in the same sequence, the figures for `NC(N)=O` were 1.03 ± 0.014, 0.988 ± 0.088, 0.999 ± 0.044, 0.898 ± 0.0028 and 0.934 ± 0.076.
Take `C=CC(C)(O)CCC1C(=C)CC(O)C2C(C)(C)CCCC12C` (stereo not given): the values for the cell viability in experiment [1], in experiment [2] and in experiment [3] were 0.995 ± 0.0071, 0.865 ± 0.1 and 0.996 ± 0.0057, respectively. The “TCF/Wnt firefly luciferase reporter signal” value in experiment [4] worked out at 0.922 ± 0.15; in experiment [5] it was 0.927 ± 0.1.
In the same order, the values of `CN1CCCN=C1COC(=O)C(O)(c1ccccc1)C1CCCCC1` (stereo not given) are 1 ± 0.15, 1.15 ± 0.12, 1.05 ± 0.042, 1.08 ± 0.042 and 1.065 ± 0.0071.
Taken in the same sequence, the figures for `CN(C)C(=O)Nc1ccc(Cl)c(Cl)c1` were 0.959 ± 0.035, 0.989 ± 0.016, 0.966 ± 0.042, 1.14 ± 0.099 and 1.15 ± 0.078.
In the same order, the values of `CCCCC(CC)CN1CN(CC(CC)CCCC)CC(C)(N)C1` (stereo not given) are 0.96 ± 0.071, 0.988 ± 0.032, 0.985 ± 0.0028, 1.01 ± 0.048 and 0.997 ± 0.018.
For `COc1ccc(CN(CCN(C)C)c2ccccn2)cc1`, the cell viability in experiment [1] is 1.07 ± 0.057; in experiment [2], 1.01 ± 0.14; in experiment [3], 1.08 ± 0.021. The results for the “TCF/Wnt firefly luciferase reporter signal” value in experiment [4] and in experiment [5] were 0.96 ± 0.071 and 1.13 ± 0.014, respectively.
Consider `O=C(OC[C@H]1O[C@@H](OC(=O)c2cc(O)c(O)c(OC(=O)c3cc(O)c(O)c(O)c3)c2)[C@H](OC(=O)c2cc(O)c(O)c(OC(=O)c3cc(O)c(O)c(O)c3)c2)[C@@H](OC(=O)c2cc(O)c(O)c(OC(=O)c3cc(O)c(O)c(O)c3)c2)[C@@H]1OC(=O)c1cc(O)c(O)c(OC(=O)c2cc(O)c(O)c(O)c2)c1)c1cc(O)c(O)c(OC(=O)c2cc(O)c(O)c(O)c2)c1`, for which the cell viability in experiment [1] was 1.025 ± 0.0071; in experiment [2], 0.915 ± 0.04; in experiment [3], 1 ± 0.05. Besides, the results for the “TCF/Wnt firefly luciferase reporter signal” value in experiment [4] and in experiment [5] were 0.794 ± 0.055 and 0.913 ± 0.047, respectively.
Taken in the same sequence, the figures for `O=c1cc(-c2ccccc2)oc2c(O)c(O)ccc12` were 1.11 ± 0.11, 0.969 ± 0.039, 0.98 ± 0.015, 1.13 ± 0.071 and 1.11 ± 0.057.
As to `CC(N/C(=N\C#N)Nc1ccncc1)C(C)(C)C` (stereo not given), the results for the cell viability in experiment [1], in experiment [2] and in experiment [3] were 0.99 ± 0.043, 0.904 ± 0.0014 and 0.989 ± 0.1, respectively. For the same compound, the figures for the “TCF/Wnt firefly luciferase reporter signal” value in experiment [4] and in experiment [5] were 0.799 ± 0.04 and 0.941 ± 0.073, respectively.
Taken in the same sequence, the figures for `O=C(O)CN(CC(=O)O)Cc1cc2c(cc1O)Oc1cc(O)c(CN(CC(=O)O)CC(=O)O)cc1C21OC(=O)c2ccccc21` were 0.965 ± 0.03, 0.914 ± 0.089, 0.96 ± 0.053, 0.909 ± 0.13 and 0.895 ± 0.12.
Taken in the same sequence, the figures for `O=C(c1c[nH]c2ccccc12)C(O)CO` (stereo not given) [1-(3-Indolyl)-2,3-dihydroxypropan-1-one] were 0.989 ± 0.072, 1.02 ± 0.06, 0.966 ± 0.046, 1.12 ± 0.028 and 1 ± 0.079.
Taken in the same sequence, the figures for `c1ccc([C@H]2CN3CCSC3=N2)cc1` were 1.01, 0.943 ± 0.11, 1.02 ± 0.048, 0.943 ± 0.043 and 0.947 ± 0.066.
For the compound `COc1cc2cc3c4cc(OC)c(OC)cc4cc[n+]3c(C)c2cc1OC`, the cell viability in experiment [1] amounted to 1 ± 0.067; in experiment [2], 0.959 ± 0.013; in experiment [3] it was 0.9305 ± 0.00071. In addition, the entries for the “TCF/Wnt firefly luciferase reporter signal” value in experiment [4] and in experiment [5] were 1.05 ± 0.16 and 1.01 ± 0.097, respectively.
Taken in the same sequence, the figures for `NCCCC[C@H](N[C@@H](CCc1ccccc1)C(=O)O)C(=O)N1CCC[C@H]1C(=O)O` were 1.03 ± 0.05, 1.01 ± 0.07, 1.003 ± 0.0099, 0.9065 ± 0.00071 and 0.827 ± 0.069.
In the same order, the values of `COC(=O)/C(=C1/OC(=O)C(c2ccccc2)=C1O)c1ccccc1` are 1.06 ± 0.057, 1.02 ± 0.12, 1.07 ± 0.064, 1.05 ± 0.14 and 1.1 ± 0.05.
Taken in the same sequence, the figures for `OC1(c2ccc(Cl)c(C(F)(F)F)c2)CCN(CCCC(c2ccc(F)cc2)c2ccc(F)cc2)CC1` were 0.982 ± 0.14, 1.08 ± 0.071, 0.994 ± 0.023, 1.1 ± 0.21 and 0.931 ± 0.092.
Turning to `O=C(O)c1ccccc1OP(=O)(O)O`, the cell viability in experiment [1] is 0.9465 ± 0.0035; in experiment [2], 0.9665 ± 0.0092; in experiment [3] it was 0.911 ± 0.028. Moreover, the “TCF/Wnt firefly luciferase reporter signal” value in experiment [4] was found to be 0.939 ± 0.042; in experiment [5] it was 0.932 ± 0.04.
In the case of `C[C@@H]1O[C@@H](O[C@H]2[C@H](Oc3cc(O)c4c(=O)cc(-c5ccc(O)cc5)oc4c3)O[C@H](CO)[C@@H](O)[C@@H]2O)[C@H](O)[C@H](O)[C@H]1O`, the cell viability stood at 1.04 ± 0.035 in experiment [1], 1.03 ± 0.054 in experiment [2] and 0.98 ± 0.015 in experiment [3]. Also, the “TCF/Wnt firefly luciferase reporter signal” value was 0.989 ± 0.013 in experiment [4] and 1.02 ± 0.079 in experiment [5].
`C=C(C)[C@@H]1C[C@H](O)[C@]2(C(=O)O)CC[C@]3(C)[C@H](C[C@H]4OC(=O)C[C@@H](O)[C@]5(C)[C@@H]4[C@@]3(C)CC[C@H]5C(=C)C)[C@@H]12` [22alpha-hydroxychiisanogenin (11)]: the results for the cell viability in experiment [1], in experiment [2] and in experiment [3] were 0.883 ± 0.21, 0.884 ± 0.14 and 0.984 ± 0.094, respectively. The “TCF/Wnt firefly luciferase reporter signal” value is 0.859 ± 0.2 in experiment [4] and 0.922 ± 0.017 in experiment [5].
In the same order, the values of `N[C@@H](CSCSC[C@H](N)C(=O)O)C(=O)O` are 0.966 ± 0.013, 0.915 ± 0.022, 0.9935 ± 0.0092, 1.05 ± 0.014 and 0.934 ± 0.048.
In the same order, the values of `CO[C@H]1[C@H](O)[C@@H](O)[C@H](O)[C@H](O)[C@H]1O` are 0.981 ± 0.018, 0.953 ± 0.026, 1.03 ± 0.014, 1.11 ± 0.13 and 1.1 ± 0.092.
Taken in the same sequence, the figures for `Cn1nnnc1SCC1=C(C(=O)O)N2C(=O)[C@@H](NC(=O)[C@H](OC=O)c3ccccc3)[C@H]2SC1` were 1.02, 0.932 ± 0.056, 1.03 ± 0.044, 0.9225 ± 0.00071 and 0.992 ± 0.04.
As to `C[C@@H]1CC[C@@]2(OC1)O[C@H]1C[C@H]3[C@@H]4CC[C@@H]5C[C@@H](O)CC[C@]5(C)[C@H]4CC[C@]3(C)[C@H]1[C@@H]2C`, the cell viability was 0.993 ± 0.038 in experiment [1], 1.09 ± 0.05 in experiment [2] and 1.01 ± 0.05 in experiment [3]. In addition, the “TCF/Wnt firefly luciferase reporter signal” value in experiment [4] came out at 0.956 ± 0.09; in experiment [5] it was 1.04 ± 0.071.
Taken in the same sequence, the figures for `CCC(C)(C)C(=O)O[C@H]1C[C@@H](C)C=C2C=C[C@H](C)[C@H](CC[C@@H]3C[C@@H](O)CC(=O)O3)[C@H]21` were 0.864 ± 0.23, 0.8745 ± 0.005, 0.99 ± 0.071, 0.902 ± 0.34 and 0.827 ± 0.41.
Taken in the same sequence, the figures for `CC1(C)CC2C1CCC1(C)OC2(C)CCC1O` (stereo not given) were 1.045 ± 0.0071, 1.1 ± 0.014, 1.06 ± 0.028, 1.02 ± 0.036 and 0.994 ± 0.094.
In the same order, the values of `NC(=O)CC[C@H](N)C(=O)O` are 1.02 ± 0.014, 0.923 ± 0.11, 1.02 ± 0.069, 1.02 ± 0.14 and 1.07 ± 0.064.
As for `OC(CCN1CCCCC1)(c1ccccc1)C1CCCCC1` (stereo not given), the values for the cell viability in experiment [1], in experiment [2] and in experiment [3] were 0.963 ± 0.03, 0.932 ± 0.033 and 0.945 ± 0.052, respectively. Moreover, the figures for the “TCF/Wnt firefly luciferase reporter signal” value in experiment [4] and in experiment [5] were 0.855 ± 0.052 and 0.917 ± 0.018, respectively.
